# Test results as given in PubChem BioAssay (EPA / NIEHS).
# Records with an inconclusive call do not appear. Active and inactive are the calls of the source. Rule for the calls: active = hit-call score of the fitted dose curve at least 0.9, where 1 is the maximum; inconclusive = response in the unintended direction; inactive = score below 0.9.
# Read-out: Cytochrome P450 2C19 (Homo sapiens) (UniProt P33261)
# Assay: CLD_CYP2C19_48hr: CellzDirect (CLD) Gene Expression Assay for xenobiotic metabolism (CYP2C19) at 48 hours (AID 2283700);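 note: fitted upward so actives raise CYP2C19 mRNA above the 0.2% DMSO vehicle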
# Experimental: CLD_48hr is a cell-based, multiplexed-readout assay that uses hepatocyte, a human liver primary cell, with measurements taken at 48 hours after chemical dosing in a 96-well plate.CLD_CYP2C19_48hr is one of 16 assay component(s) measured or calculated from the CLD_48hr assay. It is designed to make measurements of mRNA induction, a form of inducible reporter, as detected with chemiluminescence signals by Quantitative Nuclease Protection Assay (qNPA) technology.Data from the assay component CLD_CYP2C19_48hr was analyzed at the endpoint, CLD_CYP2C19_48hr, in the positive analysis fitting direction relative to DMSO as the negative control and baseline of activity. Using a type of inducible reporter, gain-of-signal activity can be used to understand changes in the reporter gene as they relate to the gene CYP2C19. Furthermore, this assay endpoint can be referred to as a primary readout. To generalize the intended target to other relatable targets, this assay endpoint is annotated to the cyp intended target family, where subfamily is xenobiotic metabolism.
# Human hepatocyte cultures were treated daily for two consecutive days with fresh dosing solutions containing appropriate concentrations of the 320 ToxCast chemicals (chemical identities were blinded to CellzDirect and other ToxCast collaborators), vehicle control (0.2% DMSO), and positive control inducers as summarized in Table 1. Due to the large number of treatment groups and chemicals examined, the ToxCast chemicals were divided into two groups (spanning two independent cultures of hepatocytes from separate donor preparations (Hu778: ToxCast plates 1 and 2; Hu776: ToxCast plates 3 and 4). Each preparation of human hepatocyte cultures was treated with respective vehicle control, medium only control, set of six positive controls/reference chemicals for the five hepatic receptor pathways, and a subset of eight of the ToxCast chemicals (indoxacarb, pyrithiobac-sodium, norflurazon, cyhalofop-butyl, methomyl, thiram, acetochlor, and propiconazole). These replicate data, coupled with internal replicates designed within the blinded ToxCast chemical library, provided additional data to evaluate interindividual differences between hepatocyte preparations and their potential impact on chemical profiles.Cell morphology and integrity were evaluated using phase-contrast microscopy as an indicator of hepatocyte cell health (Tyson & Green, 1987). Cultures for each treatment group (i.e., media, vehicle [0.2% DMSO], positive control inducers [multiple concentrations], and the ToxCast chemicals [multiple concentrations]) were observed and cell morphology was assessed relative to vehicle control cultures at each harvest time point (0, 6, 24, or 48 h). […] Images were evaluated at the conclusion of the study to assess changes in cell integrity and account for the effects of chemical exposure on uncharacteristic changes in concentration-dependent gene expression profiles. The results from these determinations of apparent cytotoxicity were annotated (yes/no) alongside the corresponding qNPA data for reference.At the conclusion of each treatment period, hepatocyte cultures (96-well) were washed with 1 volume of HBSS, lysed by addition of 25 ul ArrayPlate lysis buffer (HTG, Tucson, AZ), and 70 ul/well of Denaturation Oil, denatured by incubation at 95C for 10 min, and frozen at approximately -70C until analysis by nuclease protection assay (qNPA) (Roberts et al., 2007). For qNPA analysis, cell lysates were thawed at 50C for approximately 30 min, qNPA probes were added, and samples were incubated at 95C for 10 min to begin the detection process by denaturing the target RNA, dissociating the duplexes and secondary structure hybridization. At the conclusion of the hybridization period, S1 nuclease reagent was added to each sample to digest all nonprotected nucleotides at 50C for 60-90 min. […]
# Chain of Cytochrome P450 2C19 (Homo sapiens) (P33261 whole entry, looked up): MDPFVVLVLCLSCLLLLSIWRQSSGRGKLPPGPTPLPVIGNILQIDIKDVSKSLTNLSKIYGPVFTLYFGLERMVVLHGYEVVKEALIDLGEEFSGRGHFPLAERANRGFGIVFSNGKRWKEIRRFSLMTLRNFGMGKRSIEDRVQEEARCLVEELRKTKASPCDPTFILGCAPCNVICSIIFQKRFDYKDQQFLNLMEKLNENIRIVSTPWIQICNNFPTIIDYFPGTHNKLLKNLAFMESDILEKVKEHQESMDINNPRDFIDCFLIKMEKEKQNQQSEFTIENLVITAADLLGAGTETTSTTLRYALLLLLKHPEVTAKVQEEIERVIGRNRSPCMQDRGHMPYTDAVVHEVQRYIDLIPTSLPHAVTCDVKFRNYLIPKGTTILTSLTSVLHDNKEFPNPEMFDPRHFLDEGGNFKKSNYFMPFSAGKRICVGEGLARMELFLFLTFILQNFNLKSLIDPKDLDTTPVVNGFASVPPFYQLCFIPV
row,SMILES,outcome
1,Cc1ccn2nc(S(=O)(=O)Nc3c(F)cccc3F)nc2n1,inactive
2,CCCOc1nn(C(=O)NS(=O)(=O)c2ccccc2C(=O)OC)c(=O)n1C,inactive
3,CCOP(=S)(OCC)Oc1ccc2c(C)c(Cl)c(=O)oc2c1,inactive
4,CC(=NC#N)N(C)Cc1ccc(Cl)nc1,inactive
5,CNC(=O)ON=C(SC)C(=O)N(C)C,inactive
6,CC(C1CC1)C(O)(Cn1cncn1)c1ccc(Cl)cc1 (stereo not given),inactive
7,CC1=NNC(=O)N(/N=C/c2cccnc2)C1,inactive
8,S=C1NCCN1,inactive
9,CCOP(=O)(NC(C)C)Oc1ccc(SC)c(C)c1 (stereo not given),inactive
10,COc1cccc(C(=O)NN(C(=O)c2cc(C)cc(C)c2)C(C)(C)C)c1C,inactive
11,CNC(=O)ON=C(C)SC,inactive
12,CC(Oc1cccc(Cl)c1)C(=O)O (stereo not given),inactive
13,CN1COCN(Cc2cnc(Cl)s2)C1=N[N+](=O)[O-],inactive
14,COP(=O)(OC)OC(Br)C(Cl)(Cl)Br (stereo not given),inactive
15,COP(=O)(NC(C)=O)SC (stereo not given),inactive
16,CCCCOC(=O)c1ccccc1C(=O)O,inactive
17,O=C(O)c1cc(Oc2ccc(C(F)(F)F)cc2Cl)ccc1[N+](=O)[O-],inactive
18,C#CC(C)(C)NC(=O)c1cc(Cl)cc(Cl)c1,inactive
19,CC1(C(=O)Nc2ccc(O)c(Cl)c2Cl)CCCCC1,inactive
20,C=C(C)[C@H]1Cc2c(ccc3c2O[C@@H]2COc4cc(OC)c(OC)cc4[C@@H]2C3=O)O1,inactive
21,CCOP(=O)(OCC)Oc1cc(C)nc(C(C)C)n1,inactive
22,CCOP(=S)(OCC)SCCSCC,inactive
23,Cc1nn(-c2cc(NS(C)(=O)=O)c(Cl)cc2Cl)c(=O)n1C(F)F,inactive
24,CCCCOC(=O)[C@@H](C)Oc1ccc(Oc2ccc(C#N)cc2F)cc1,inactive
25,CN(C)NC(=O)CCC(=O)O,inactive
26,C[N+]1(C)CCCCC1,inactive
27,CC(C)=CC1C(C(=O)OCN2C(=O)C3=C(CCCC3)C2=O)C1(C)C (stereo not given),inactive
28,CCc1cnc(C2=NC(C)(C(C)C)C(=O)N2)c(C(=O)O)c1 (stereo not given),inactive
29,CNC(=O)Oc1cccc2c1OC(C)(C)O2,inactive
30,COc1cc(OC)nc(Sc2cccc(Cl)c2C(=O)O)n1,inactive
